High-throughput results from PubChem.
Rows were chosen to be rich in hits. Some 19% of all compounds tested hit in one or more screens of this group.
DT40 TDP1 no CPT: qHTS for Inhibitors of human tyrosyl-DNA phosphodiesterase 1 (TDP1): qHTS in cells in absence of CPT; Potency, µM (top dose mostly 46.2 µM), inactives show top-dose activity change, negative = growth inhibition, most hits filed as inhibitors; 15% of 420,000 active; AID 686978, 2013; DT40 Tdp1-/- hTDP1 cells, no CPT, ATP luminescence, 48 h; note: potency is the fitted concentration of half-maximal effect; nearly all actives have a fitted effect of over 55% in size
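Chicken DT40 Tdp1-/- cells stably complemented with human TDP1 were seeded at 400 cells/well with DMSO in place of 20 nM camptothecin. After compound pinning, cells grew at least 48 hr at 37 °C; viability read by CellTiter-Glo luminescence.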
uPA generation: qHTS for Inhibitors of Cell Surface uPA Generation; cell surface uPA generation assay, qHTS; Potency, µM (top dose mostly 38.3 µM), for inactives: top-dose activity change, negative = inhibition, hits mostly inhibitors; 0.31% of 330,000 active; active = well fitted inhibition curve with a large enough effect; inconclusive = small, poorly fitted or top-dose-only effect; inactive = no such curve, though single readings can be large or run the other way; tested in mouse RAW 264.7 cells; note: potency is the fitted concentration of half-maximal effect; nearly all actives have a fitted effect of over 55% in size
HT1080NT lethal: qHTS for induction of synthetic lethality in tumor cells producing 2HG: qHTS for the HT-1080-NT fibrosarcoma cell line | 1.6% of 360,000 active | Potency, µM (titrated, usually from 46.1 µM), without a hit: at the top dose activity, negative = less viability, most hits filed as cytotoxic | HT-1080-NT fibrosarcoma viability, CellTiter-Glo ATP luminescence, 48 h;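 note: NT is the 2HG producing partner of a matched IDH1 knockdown line; potency is the fitted concentration of half-maximal effect; 0% = DMSO-treated cells and -100% = media-only wells without cells; nearly all actives have a fitted effect of over 55% in size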
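Viability by CellTiter-Glo luminescence after 48 h compound exposure at 37C of HT-1080-NT cells (750/well, RPMI, 5% FBS). % activity scaled between DMSO wells and medium-only wells, then curve-fitted and categorized by curve class.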
TDP1 cell CPT: qHTS for Inhibitors of human tyrosyl-DNA phosphodiesterase 1 (TDP1): qHTS in cells in presence of CPT | Potency, µM (highest dose often 46.2 µM), inactives show at the top dose activity change, negative = growth inhibition, hits mostly inhibitors | 12% of 420,000 active | chicken DT40 Tdp1-/-;hTDP1 cells + 20 nM CPT, ATP luminescence, 48 h; note: potency is the fitted concentration of half-maximal effect; nearly all actives have a fitted effect of over 55% in size
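Chicken DT40 Tdp1-/- cells stably complemented with human TDP1 were seeded at 400 cells/well in medium containing 20 nM camptothecin, exposed to pin-transferred compounds, and grown at 37 °C for at least 48 hr. Viability was read as ATP luminescence.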
HT1080 IDH1KD tx: qHTS for induction of synthetic lethality in tumor cells producing 2HG: qHTS for the HT-1080-IDH1KD cell line; Potency, µM (top dose mostly 46.1 µM), for the others: at the top dose activity, negative = toxicity, usual class: cytotoxic; 2% of 360,000 active; HT-1080 IDH1 knockdown viability, ATP luminescence, 48 h; AID 686971, 2013;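 note: potency is the fitted concentration of half-maximal effect; 0% = DMSO wells and -100% = cell-free medium wells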
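% activity derives from luminescence (CellTiter-Glo), normalised to DMSO and no-cell wells. HT-1080-IDH1KD cells, 750/well, had 48 h compound exposure at 37 °C.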
IL1B secr inh: qHTS for Inhibitors of Inflammasome Signaling: IL-1-beta AlphaLISA Primary Screen; AID 743279, 2014; 4.7% of 360,000 active; activity change, % at 57.5 µM; THP-1 LPS/ATP IL-1B secretion, AlphaLISA, 16 h; active compounds read low; in the data active = activity change below about -50%; inconclusive = mostly about -30% to -49%
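Secreted IL-1B measured by AlphaLISA bead assay after 16 h compound exposure of THP-1 cells; compounds (final up to 57.5 uM) added 1 h before LPS (250 ng/mL) and ATP (1.25 mM) stimulation; lower signal means less secretion.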
Numbers without * were called inactive; i = inactive; ? = inconclusive; nt = not tested or not shown. Unless noted, calls come from the whole dose curve; as a rule, active = well fitted curve in the direction sought with a large enough effect; inconclusive = small, poorly fitted or top-dose-only effect, or another doubt; inactive = no such curve, though single readings can be large; an effect the other way counts as inactive or inconclusive. Unless noted, % is set by controls: 0 for no effect and ±100 for the full control effect.

SMILES	DT40 TDP1 no CPT	uPA generation	HT1080NT lethal	TDP1 cell CPT	HT1080 IDH1KD tx	IL1B secr inh
Cc1ccc(CNC(=O)c2nnc(Cc3cccc(F)c3)o2)cc1	-21.8%	nt	nt	-20.4%	nt	nt
CNC(=O)c1cc(NC(=O)CCn2nc(-c3ccc(C)cc3)c3ccccc3c2=O)ccc1OC	?	5.5%	17.3%	?	-5.6%	-50.5*
Cc1ccc2c(c1)COc1c3ccc(C(=O)N4CCCCC4)cc3nn1-2	25.9µM*	-13.8%	5.4%	20.6µM*	15.2%	-17.3
NC1=NC[C@H](Cc2ccc(O)cc2)N1CCc1cc(C(F)(F)F)cc(C(F)(F)F)c1	?	-3.6%	-0.9%	?	2.1%	9.6
COc1ccc(-c2cnc(SCC(=O)Nc3nc(C(C)(C)C)cs3)n2Cc2ccco2)cc1	20.6µM*	-2.8%	?	?	?	-13.8
CC1(C(=O)Nc2ccc3c(c2)OCCO3)CN(S(C)(=O)=O)CC(=O)N1CCc1ccccc1F (configuration not stated)	-20.4%	nt	-0.4%	-18.2%	-6.5%	-8.2
O=C(NCC1CCN(c2ccc(S(=O)(=O)N3CCOCC3)cc2)CC1)c1cccc(Cl)c1	11.6µM*	-5.3%	-4.9%	?	-22.9%	-13.2
[O-]/[N+](=C\C=C\c1ccccc1)c1ccccc1	?	-4.9%	1.6%	-15.0%	0.2%	8.6
CCOC(=O)c1cc(OC(C)=O)c2ccc(OC)c(OC)c2c1	23.1µM*	nt	?	?	12.0%	19.3
CCC1C(c2ccccc2)N(C)C(c2ccccc2)CC1(O)c1ccccc1 (configuration not stated)	23.1µM*	8.3%	?	?	16.4µM*	?
COc1ccc(S(=O)(=O)N(C)C[C@@H]2OCCCC[C@H](C)Oc3ccc(NC(=O)Nc4ccc(C(F)(F)F)cc4)cc3C(=O)N([C@H](C)CO)C[C@H]2C)cc1	7.31µM*	nt	-16.0%	19.2%	-18.4%	-13.9
CCCn1nnc(NC(=S)NC(=O)C(C)(C)C)n1	?	1.5%	14.4%	?	0.9%	15.8
COc1cc(C)ccc1OCCCn1c(-c2ccc(Cl)cc2)nc2ccccc2c1=O	-13.6%	nt	nt	-16.4%	nt	nt
O=C(O)c1cccc2c1C(=O)c1ccccc1C2=O	-2.4%	0.2%	?	3.6%	13.8%	-6.9
Cc1c(N=N/C(C(=O)Nc2ccccc2)=C(/O)c2ccccc2)c(=O)n(-c2ccccc2)n1C	20.6µM*	-0.9%	2.4%	?	-3.3%	-1.5
COc1cc(OC)c2c(c1)OC(c1ccc(OC)c(OC)c1)C(O)C2=O (configuration not stated)	?	14.5%	10.1%	?	0.9%	1.4
COc1ccc(NC(=O)CSc2ncc(-c3ccc(F)cc3)n2Cc2ccco2)cc1	15.8µM*	0.3%	?	12.6µM*	?	-61.6*
CCc1ccc(-c2nc(CN3CCCC(C(=O)N4CCN(c5cc(Cl)ccc5C)CC4)C3)c(C)o2)cc1 (configuration not stated)	3.26µM*	nt	nt	6.51µM*	nt	nt
COc1ccc2cc3cc(C(=O)NCCN4CCN(Cc5ccccc5)CC4)oc3nc2c1	20.6µM*	-0.4%	-0.2%	-28.3%	-9.9%	-67.4*
C=CCN1CC(=O)N2C(c3ccccc3)c3[nH]c4ccccc4c3C[C@H]2C1=O (some centres not stated)	18.4µM*	-1.7%	-17.5%	?	-17.9%	12.0
O=S(=O)(c1c(F)cccc1F)N1CCCC2CCCCC21 (configuration not stated)	20.6µM*	2.5%	-0.2%	?	0.7%	12.1
CCN(C(=O)CCc1nc(-c2ccc(C)cc2)no1)c1cccc(Cl)c1	?	nt	nt	20.6µM*	nt	nt
COc1ccc(C(=O)Nc2ccc(N3CCCC3)cc2)cc1Br	?	-1.3%	-9.3%	?	-9.7%	-10.3
COc1ccc([C@@H]2CC(=O)c3c(O)cc(O)cc3O2)cc1O	?	25.2%	48.9%	?	19.1%	14.6
O=C(CCCOC(=O)c1ccc(O)cc1O)c1ccc(Br)cc1	23.1µM*	11.6%	-7.4%	?	-0.4%	2.7
SMILES	DT40 TDP1 no CPT	uPA generation	HT1080NT lethal	TDP1 cell CPT	HT1080 IDH1KD tx	IL1B secr inh
CCOc1ccc(S(=O)(=O)N2CCN(c3ccccc3OC)CC2)c2cccnc12	23.1µM*	-7.6%	-7.2%	?	-17.8%	1.6
CCOc1ccc(NC(=O)c2cccc(N3CCCS3(=O)=O)c2)cc1	-28.3%	nt	nt	-24.6%	nt	nt
CCCCNc1c(-c2ccc(SC(C)CC)cc2)nc2ccccn12 (configuration not stated)	16.4µM*	2µM*	?	13µM*	?	0.0
Cc1sc2ncnc(N[C@@H](Cc3c[nH]c4ccccc34)C(=O)O)c2c1C	-29.4%	1.3%	9.0%	-16.8%	8.6%	29.2
CC(C)c1cnc2c(c1SCc1cccc(F)c1)c(=O)n(C)c(=O)n2C	23.1µM*	nt	nt	16.4µM*	nt	nt
c1csc(-c2nc3ccccc3[nH]2)c1	-21.7%	2.8%	4.4%	-22.2%	6.3%	-1.1
CNC(=O)C(=O)Nc1cc2c3c(c1)C(C)C(=O)N3CCC2 (configuration not stated)	0.8%	24.2%	-1.8%	-0.6%	0.0%	2.6
Cc1ccc(C)c(NC(=O)CCc2nc(-c3ccc(C(C)(C)C)cc3)no2)c1	16.4µM*	nt	nt	23.1µM*	nt	nt
COc1ccc(CC(=O)Nc2ccccc2N2CCOCC2)cc1OC	-26.0%	-1.8%	8.5%	7.3%	6.6%	11.7
Cc1noc(C)c1S(=O)(=O)Nc1ccc2c(c1)C(=O)N([C@H](C)CO)C[C@H](C)[C@@H](CN(C)C(=O)CCCN(C)C)OCCCC[C@@H](C)O2	-2.2%	nt	7.4%	-1.4%	7.6%	1.0
COC(=O)[C@@H]1CCCN1C(=O)c1cc(NC(=O)c2ccccc2)cc2ncn(C3CCCC3)c12	-23.5%	nt	nt	-21.5%	nt	nt
CCOc1ccc(Cl)cc1S(=O)(=O)n1nnc2ccccc21	?	-2.4%	10.9%	16.4µM*	20.7%	27.9
CCc1ccc(NC(=O)C(C)OC(=O)c2ccc(N3CCCC3)c([N+](=O)[O-])c2)cc1 (configuration not stated)	?	19.2%	5.6%	?	-7.0%	4.6
CCc1ccc(N=c2c([N+](=O)[O-])nn(-c3ccc4c(c3)OCCO4)n2O)cc1	-12.2%	0.6%	9.1%	-12.7%	14.8%	-18.9
